Reference: ChEMBL document CHEMBL4513216, “Probing the Open Global Health Chemical Diversity Library for Multistage-Active Starting Points for Next-Generation Antimalarials” (ACS Infect Dis, 2020)
Hit rate of the full screen: of about 69,000 compounds, about 8,600 (12%) showed an effect of 50% or more. The sample holds strong results, similar compounds and a random draw of the others, so the mix is not that of the screen.

What follows are molecules tested on Plasmodium berghei (assay: Screen against P. berghei liver stage (PbLuc), transformed with Luciferase, at 10uM). Details: tested at 10 uM.
Type: functional, HepG2

First: Cc1cnn(CC2CN(Cc3ccc(-n4cccn4)cc3)CCO2)c1 (stereo not given)
Second: c1ccc(-c2nnc(CN3CCOC(Cn4cccn4)C3)o2)cc1 (stereo not given)
The INHIBITION of the first is higher: 40% for the first, 0.914% for the second.

First: CC(C)c1ncncc1C(=O)N1CCN(Cc2ccccn2)CC1
Second: COc1cnc(C2(O)CCN(C(=O)c3ccccn3)CC2)c(OC)n1
The INHIBITION of the first is lower: 5.9% for the first, 57.5% for the second.

Compared with `Cc1cc(C(=O)Nc2cnn(CC(F)(F)F)c2)nc(N(C)C)n1`, `CN(C)c1ncc(-c2cc(C(=O)NC(C)(C)CO)n(CC3CC3)c2)cn1` is lower in INHIBITION: 0.91% for the first, -21.1% for the second.

Compared with `O=C1CCC(=O)N1c1nn(Cc2ccccc2Cl)cc1Cl`, `O=C(O)c1ccccc1-n1cc(CN2CCC(c3cc[nH]n3)C2)cn1` (stereo not given) is higher in INHIBITION: 20.4% for the first, 22.17% for the second.

First: Cc1cc(C)c(CNC(=O)NCC2COCCO2)c(=O)[nH]1 (stereo not given)
Second: CCOC(=O)CNC(=O)NCc1cccn1Cc1cccc(C)c1
The INHIBITION of the first is lower: 23.45% for the first, 45.8% for the second.

Going from `CCc1ccc2c(c1)C(CCNC(=O)CCc1ccsc1)C(=O)N2` (stereo not given) to `CCc1ccc2c(c1)C(CCNC(=O)Cc1ccc(F)cc1)C(=O)N2` (stereo not given), the INHIBITION rises from 26.7% to 53.6%.

Compared with `CCN1CCN(c2ccc(CNC(=O)c3sccc3C)cn2)CC1`, `CCc1ccc2c(c1)C(CCNC(=O)c1sccc1C)C(=O)N2` (stereo not given) is higher in INHIBITION: -23.8% for the first, 61.9% for the second.

First: CCc1ccc2c(c1)C(CCNC(=O)CSC(F)(F)F)C(=O)N2 (stereo not given)
Second: CCc1ccc2c(c1)C(CCNC(=O)Cc1cccc(F)c1)C(=O)N2 (stereo not given)
The INHIBITION of the first is higher: 40.6% for the first, 37.8% for the second.

First: CS(=O)(=O)N(Cc1ccon1)c1cccc(Br)c1
Second: Cc1ccc(C)c(S(=O)(=O)CCN2CCCC2Cn2cccn2)c1 (stereo not given)
The INHIBITION of the first is lower: -11.9% for the first, 4.93% for the second.

First: CC(c1ccccc1)n1cc2nc(N(C)C)[nH]cc-2c1=O (stereo not given)
Second: CN(C)C(=O)c1cccnc1SCc1ccccc1C#N
The INHIBITION of the first is higher: 15.7% for the first, 1.61% for the second.

First: CC(C)S(=O)(=O)C(C)C(=O)NCc1ccccc1OCc1ccccc1 (stereo not given)
Second: CC(C)Oc1ncccc1CNC(=O)NC1CCOc2ccccc21 (stereo not given)
The INHIBITION of the first is lower: 42.5% for the first, 42.9% for the second.

Going from `CNC(=O)[C@@H](c1ccccc1OC)N1CCC[C@H]1C(=O)N1CC[C@@H](O)C1` to `COc1cccc(C(=O)NCC(c2cccn2C)N2CCCC2)c1OC` (stereo not given), the INHIBITION rises from -63.5% to 75.6%.

Compared with `O=C(O)c1nnn(-c2ccc(OC(F)(F)F)cc2)c1-c1ccncc1`, `COc1cnc(C2(O)CCN(C(=O)c3ccncc3)CC2)c(OC)n1` is higher in INHIBITION: -22.1% for the first, 37.5% for the second.

First: COc1ccc(-n2cccn2)c(CN2CCC3(CCCNC3)C2)c1 (stereo not given)
Second: COc1ccc(-n2cccn2)c(CN2CCC3(CCNCC3)C2)c1
The INHIBITION of the first is lower: 13% for the first, 53% for the second.

First: c1cnn(Cc2ccc(CN3CCC4(CCNCC4)C3)cc2)c1
Second: c1cnn(Cc2ccc(CN3CCC4(CCCNC4)C3)cc2)c1 (stereo not given)
The INHIBITION of the first is higher: 60.3% for the first, 3.96% for the second.

First: COc1ccc(-n2cccn2)c(CN2CCC(O)(CO)CC2)c1
Second: c1ccc(Cn2cccn2)c(CN2CCC3(CCCNC3)C2)c1 (stereo not given)
The INHIBITION of the first is higher: 21.2% for the first, 4.87% for the second.

First: Cn1cccc1C(=O)N1CC[C@@]2(O)CCN(S(C)(=O)=O)C[C@H]2C1
Second: Cc1cccc(C2(O)CCN(C(=O)c3ccccn3)CC2)c1C
The INHIBITION of the first is lower: 42.1% for the first, 57.8% for the second.

Compared with `CC(C)CNc1nccc(-c2cnc3sc(Cl)cn3c2=O)n1`, `CCn1nc(Br)nc1Sc1ccccc1NC(C)=O` is higher in INHIBITION: 2.6% for the first, 12.4% for the second.

Going from `Cc1cc(C(F)(F)F)nn1CC(C)C(=O)Nc1ccccn1` (stereo not given) to `Cc1cc(C)n(CC(=O)NCc2ccccn2)n1`, the INHIBITION rises from -22.2% to 3.58%.

Going from `COc1ncccc1CNC(=O)NC1CCOc2ccccc21` (stereo not given) to `CCOc1ncccc1CNC(=O)NC1CCOc2ccccc21` (stereo not given), the INHIBITION rises from 29.6% to 52.5%.

First: COc1ccccc1C(=O)N1CCC(O)(c2cccc(C)c2C)CC1
Second: Cc1cccc(C2(O)CCN(C(=O)c3ccc(N(C)C)cc3)CC2)c1C
The INHIBITION of the first is lower: 24.2% for the first, 33.1% for the second.

First: COc1cnc(C2(O)CCN(C(=O)c3scnc3C)CC2)c(OC)n1
Second: CCC(=O)N1CCC(O)(c2ncc(OC)nc2OC)CC1
The INHIBITION of the first is higher: 36.7% for the first, 0.0932% for the second.

First: COc1cnc(C2(O)CCN(C(=O)c3ccco3)CC2)c(OC)n1
Second: COc1cnc(C2(O)CCN(C(=O)c3cccnc3)CC2)c(OC)n1
The INHIBITION of the first is lower: 29.3% for the first, 60.8% for the second.

Going from `CCOC(=O)[C@H]1CNC[C@@H]1C(F)(F)F` to `CCc1nccn1C1CCCN(C(=O)c2ccoc2C)C1` (stereo not given), the INHIBITION falls from 35.6% to 21.6%.

Compared with `Cc1nnc([C@@H]2CC[C@@H]3[C@@H](CCN3S(=O)(=O)c3cccnc3)O2)o1`, `O=C1[C@H]2CN(S(=O)(=O)C3CC3)C[C@H]2CN1Cc1cccnc1` is higher in INHIBITION: 14.2% for the first, 15.4% for the second.

Compared with `Cc1ccc(C(=O)NS(=O)(=O)c2ccccc2F)c(=O)[nH]1`, `Cc1nc(-c2ccc(CNS(=O)(=O)N(C)C)cc2)ccc1C(N)=O` is lower in INHIBITION: 33.8% for the first, -4.87% for the second.

Going from `CN(C)C(=O)Cn1cc(C(=O)NCCc2ccc(Cl)cc2Cl)nn1` to `CN(C)C(=O)Cc1nc(CN2CCCC2Cn2cccn2)cs1` (stereo not given), the INHIBITION rises from -27.8% to 47.9%.

First: CC(=Cc1ccccc1)CNCc1cccc(C(N)=O)c1
Second: O=C(Nc1cccc(N2CCCC2)c1)N[C@H](CCO)c1ccccc1
The INHIBITION of the first is lower: 4.3% for the first, 19.8% for the second.

Compared with `Cc1csc2cc(C(=O)NC3CCCC3)cnc12`, `CN(C(=O)Cc1ccc2c(c1)OCCO2)C1CCCC1` is lower in INHIBITION: -76.5% for the first, -138% for the second.

First: CCN1CCc2c(sc3c2C(=O)NC(C=Cc2ccccc2)N3)C1 (stereo not given)
Second: CC(=O)N1CCC[C@@H](NCc2cccc(F)c2)[C@@H]1c1ccc(C)s1
The INHIBITION of the first is higher: 15.1% for the first, -32.2% for the second.

Compared with `CCc1nc(C)sc1CN(Cc1ccncc1)C1CCN(C)CC1`, `CN1CCC(N(C)C[C@H]2CC[C@@H](Cc3ccc4c(cnn4C)c3)O2)CC1` is lower in INHIBITION: 18.8% for the first, 14.9% for the second.

Compared with `CN(C)C(=O)Cc1nc(CN2CCCC2Cn2cncn2)cs1` (stereo not given), `CN(C)C(=O)Cc1nc(CN2CCCCC2Cn2cncn2)cs1` (stereo not given) is lower in INHIBITION: 60.8% for the first, 19.1% for the second.

Compared with `CC(=O)Nc1nc(CN2CCCC2Cn2cncn2)cs1` (stereo not given), `CC(=O)Nc1nc(CN2CCCCC2Cn2cncn2)cs1` (stereo not given) is lower in INHIBITION: 61.3% for the first, 0.411% for the second.

First: CC(=O)Nc1nc(CN2CCCC2Cn2cccn2)cs1 (stereo not given)
Second: Cc1cc(N2CCC(n3cc(CN4CCC[C@@H]4CO)nn3)CC2)ccn1
The INHIBITION of the first is lower: 13.7% for the first, 68.9% for the second.

Going from `Cc1cccc(CN2CCC3(CCCN(C(=O)c4ccoc4)C3)C2=O)n1` (stereo not given) to `Cc1ccc2c(n1)N(Cc1cccnc1)CCN(C(=O)C1CC1)C2`, the INHIBITION rises from -3.52% to 31.1%.

Going from `Cc1ccc(CN2C[C@H](OCCN(C)C)[C@H]3OCCC[C@H]32)o1` to `CCn1cc(NC(=O)C2CCC(=O)N2Cc2ccc(C)o2)cn1` (stereo not given), the INHIBITION rises from -102% to 16.1%.

Going from `O=C(Nc1cccc(N2CCOCC2)c1)N[C@H](CO)c1ccccc1` to `CCC(=O)N1CCN(C(=O)Nc2cccc(N3CCOCC3)c2)CC1`, the INHIBITION falls from 51.8% to 23.2%.

Compared with `CCn1ncc(S(=O)(=O)NC2(CN3CCOCC3)CCCCC2)c1C`, `Cc1ccc2c(n1)N(CCn1cccn1)CCN(C1CCOCC1)C2` is lower in INHIBITION: 32.8% for the first, -77.4% for the second.

Going from `CCOC(=O)N1CCC(NC(=O)Nc2cccnc2OCC)CC1` to `CC(=O)N1[C@H](CN(C)C)C[C@@H]2CN(C(=O)c3occc3C)CC[C@@H]21`, the INHIBITION rises from -35.7% to 12.4%.

Going from `Fc1cnc(N2CC[C@@H](N3CCOCC3)[C@@H]2Cc2cccnc2)nc1` to `Cc1ccc2c(n1)N(Cc1cccnc1)CCN(C1CCOCC1)C2`, the INHIBITION rises from 43.8% to 64.9%.

Going from `COc1ccccc1OCCn1c(C)c(C)oc1=O` to `COc1cccc(OC)c1C(=O)NCC(c1cccn1C)N1CCCC1` (stereo not given), the INHIBITION falls from 48.2% to 30%.

Compared with `Cc1cc(N2CCC(n3cc(CCCO)nn3)CC2)ccn1`, `Cc1cc(N2CCC(n3cc(CN4CCNCC4)nn3)CC2)ccn1` is higher in INHIBITION: 41% for the first, 49.9% for the second.

Compared with `CC(C)(C)c1cnc(CN2CCC[C@H]2CO)o1`, `OC[C@@H]1CCCN1Cc1cn(C2CCN(C3CCCC3)CC2)nn1` is higher in INHIBITION: 34.1% for the first, 54.4% for the second.

Going from `CC(C)Nc1cc(N2CCC(n3cc(CCO)nn3)CC2)ncn1` to `COc1ccc(C(=O)NCC(c2cccn2C)N2CCCC2)cc1OC` (stereo not given), the INHIBITION rises from 19.3% to 52.4%.

Going from `COc1ccc(C[C@H]2CNCC[C@@H]2OCC2CC2)cc1` to `CN(C)C[C@H]1CC[C@@H](Cc2ccc3c(cnn3C)c2)O1`, the INHIBITION rises from -51.6% to 32.4%.

Going from `Cc1cncc(C2CCN(Cc3cccn3C)CC2)n1` to `COc1ccc(C(=O)NCC(c2cccn2C)N2CCN(C)CC2)cc1` (stereo not given), the INHIBITION falls from 41.2% to 6.83%.

Compared with `CCN(C)C[C@H]1CC[C@@H](Cc2ccc3c(cnn3C)c2)O1`, `Cc1cnn(CCC(=O)N2CCCC(c3noc(C)n3)C2)c1` (stereo not given) is lower in INHIBITION: 58.2% for the first, -4.16% for the second.

First: CCOc1nn(CC)cc1-c1nnc(SCC)n1C
Second: Cc1nn(C)c(C)c1C(C)NCc1ccsc1 (stereo not given)
The INHIBITION of the first is higher: 15% for the first, -14.5% for the second.

Going from `Cc1cc(C)cc(CNC(C)c2c(C)nn(C)c2C)c1` (stereo not given) to `Cc1nn(C)c(C)c1C(C)NCc1ccc(OC(C)C)cc1` (stereo not given), the INHIBITION falls from 58% to -37.7%.

First: CN1CC(=O)N(c2cccc(F)c2)CC12CCN(CC1CCOCC1)C2 (stereo not given)
Second: CN1CC(=O)N(c2ccccc2)CC12CCN(C(=O)c1cnccn1)C2 (stereo not given)
The INHIBITION of the first is lower: -4.23% for the first, 29.3% for the second.

First: COc1cc(OC)cc(C(=O)NCC(c2cccn2C)N2CCCC2)c1 (stereo not given)
Second: COc1ccc(C(=O)NCC(c2cccn2C)N2CCCC2)c(OC)c1 (stereo not given)
The INHIBITION of the first is higher: 28.4% for the first, -11.1% for the second.

First: CCc1nc(C2CCCN(C(=O)c3ccc(O)nc3)C2)no1 (stereo not given)
Second: O=C1[C@H]2CN(C3CCOCC3)C[C@H]2CN1Cc1ccncc1
The INHIBITION of the first is higher: 43.2% for the first, -2.46% for the second.

Work on `O=C1[C@H]2CN(C3CCOCC3)C[C@H]2CN1Cc1cccnc1` yielded an INHIBITION of 92%.
